Data as given in PubChem BioAssay (EPA / NIEHS).
Several values for one entry are separate records, joined by “and”; a condition that tells them apart may be missing. Identical values can stand only once. Inconclusive results are not listed. The source holds several records for some structures; these can differ, active in one and inactive in another. Activity calls are given as the source filed them. The calls were made as follows: active = hit-call score of the fitted dose curve at least 0.9, where 1 is the maximum; inconclusive = response in the unintended direction; inactive = score below 0.9.

What was measured:
[1] = TOX21_p53_BLA_p2_viability: Viability Assessment in the Tox21 HCT-116 p53 Agonism Beta-lactamase Assay, Phase 2 (AID 2283591);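 also: compound exposure lasted 16 h at 37 °C; actives lower the ATP signal meaning cytotoxicity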
Summary of the method: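 Cytotoxicity readout: CellTiter-Glo ATP luminescence, 30 min at room temperature, after the beta-lactamase read. Cells were HCT116 exposed 16 h at 37C to compounds pin-transferred at 217-fold dilution from DMSO stocks.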

[2] = molecular target: Cellular tumor antigen p53 (Homo sapiens) (UniProt P04637); test: TOX21_p53_BLA_p2_ratio: Tox21 HCT-116 p53 Agonism Beta-lactamase Assay, Ratio, Phase 2 (AID 2283592)
Summary of the method: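 Plated HCT116 p53-bla cells (4000/well) received compound after 5 h, then 16 h at 37C/5% CO2. CCF4-AM added, 2 h RT. Ratio of 460 to 530 nm emission taken as the p53 reporter signal.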

[3] = TOX21_p53_BLA_p3_viability: Viability Assessment in the Tox21 HCT-116 p53 Agonism Beta-lactamase Assay, Phase 3 (AID 2283593);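 also: cells exposed to compound for 16 h before reading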
Summary of the method: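 Cellular ATP was quantified by CellTiter-Glo luminescence, read after 30 min at room temperature. Beforehand, HCT116 cells (4000/well) received compound 5 h post-seeding, 217-fold diluted from DMSO, then incubated 16 h at 37C.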

[4] = molecular target: Cellular tumor antigen p53 (Homo sapiens) (UniProt P04637); test: TOX21_p53_BLA_p3_ratio: Tox21 HCT-116 p53 Agonism Beta-lactamase Assay, Ratio, Phase 3 (AID 2283596)
Summary of the method: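 Cells were seeded at 4000/well, rested 5 h at 37C, then dosed with DMSO compound solutions (217-fold dilution) for 16 h. CCF4-AM substrate was loaded for 2 h at room temperature, and the 460/530 nm emission ratio was fitted for gain of signal versus DMSO.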

[5] = TOX21_p53_BLA_p4_viability: Viability Assessment in the Tox21 HCT-116 p53 Agonism Beta-lactamase Assay, Phase 4 (AID 2283597);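 also: hits lower the luminescence signal meaning cytotoxicity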
Summary of the method: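 Readout: ATP luminescence (CellTiter-Glo), measured 30 min after reagent addition at RT. The reagent followed a 2 h CCF4-AM incubation, and the cells had been exposed to compound for 16 h at 37C.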

[6] = molecular target: Cellular tumor antigen p53 (Homo sapiens) (UniProt P04637); test: TOX21_p53_BLA_p5_ratio: Tox21 HCT-116 p53 Agonism Beta-lactamase Assay, Ratio, Phase 5 (AID 2283599)
Summary of the method: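 Beta-lactamase reporter ratio (blue 460 nm over green 530 nm, 405 nm excitation) after 2 h CCF4-AM loading, in HCT-116 cells exposed 16 h at 37 C to compounds pinned at 217-fold dilution. Increases relative to DMSO baseline scored.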

[7] = TOX21_p53_BLA_p5_viability: Viability Assessment in the Tox21 HCT-116 p53 Agonism Beta-lactamase Assay, Phase 5 (AID 2283600)
Summary of the method: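 Workflow: seed 4000 cells per well, wait 5 h, add compounds (DMSO, 217-fold dilution), incubate 16 h, load CCF4-AM 2 h, add CellTiter-Glo, read luminescence after 30 min.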

[8] = ATG_XTT_Cytotoxicity: Cytotoxicity Assessment in the Attagene TRANS-FACTORIAL HepG2 Assay (AID 2283584)
Summary of the method: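 Cells: human HepG2, transiently transfected with MRTU reporter constructs. Exposure 24 h. Readout: XTT, cell number. Baseline/neg ctrl DMSO; loss-of-signal scored.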

Measured: AC50

Chain of Cellular tumor antigen p53 (Homo sapiens) (P04637 whole entry, looked up): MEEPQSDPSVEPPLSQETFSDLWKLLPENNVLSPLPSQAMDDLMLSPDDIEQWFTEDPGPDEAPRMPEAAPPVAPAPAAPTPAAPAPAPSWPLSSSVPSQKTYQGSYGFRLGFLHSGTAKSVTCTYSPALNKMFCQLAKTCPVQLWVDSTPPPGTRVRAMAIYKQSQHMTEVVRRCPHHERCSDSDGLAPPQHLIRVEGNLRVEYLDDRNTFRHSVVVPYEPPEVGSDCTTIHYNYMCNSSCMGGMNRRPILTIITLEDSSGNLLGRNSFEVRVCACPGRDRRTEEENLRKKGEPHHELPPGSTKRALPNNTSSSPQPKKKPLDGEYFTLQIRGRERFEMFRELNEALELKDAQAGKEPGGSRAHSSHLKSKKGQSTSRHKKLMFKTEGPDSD

CCc1ccc(O)cc1
inactive: [1] | [2] | [3] | [4] | [5] | [6] | [7]

COS(=O)(=O)O
inactive: [8] | [7]

CC(=O)C1(C)CC2=C(CCCC2(C)C)CC1C (stereo not drawn)
inactive: [1] | [2] | [3] | [5] | [6] | [7]

CC(C)(C)CC(C)(C)c1ccc(OCCOCC[N+](C)(C)Cc2ccccc2)cc1
active: [1] 37.1 µM and 32.8 µM | [2] 56.2 µM and 34.8 µM | [3] 60.7 µM and 23 µM | [5] 33.7 µM and 23 µM | [6] 79.3 µM and 36.8 µM | [7] 73.6 µM
inactive: [7]

CCC1(C)NC(=O)NC1=O (stereo not drawn)
inactive: [1] | [2] | [3]

CCc1cc(C(C)(C)C)c(O)c(C(C)(C)C)c1
inactive: [1] | [2] | [3] | [4] | [5] | [6] | [7]

COCCOCCOCCO
inactive: [1] | [2] | [3] | [4] | [6] | [7]

CCCN(CCC)S(=O)(=O)c1ccc(C(=O)O)cc1
inactive: [1] | [2] | [3] | [5] | [6] | [7]

Cc1cc(CCC(=O)OCCOCCOCCOC(=O)CCc2cc(C)c(O)c(C(C)(C)C)c2)cc(C(C)(C)C)c1O
inactive: [2] | [3] | [7]

Cc1ccc(S(=O)(=O)Oc2ccc(N=Nc3ccc(-c4ccc(N=Nc5c(O)ccc6cc(S(=O)(=O)O)cc(S(=O)(=O)O)c56)c(C)c4)cc3C)cc2)cc1
inactive: [2] | [3] | [4] | [5] | [6] | [7]

COC(C)(C)CCCC(C)CC=O (stereo not drawn)
inactive: [1] | [2] | [4] | [6] | [7]

N#Cc1cscn1
inactive: [2] | [3] | [4] | [5] | [7]

CC1=NN(c2ccc(S(=O)(=O)O)cc2)C(=O)C1
inactive: [2] | [4] | [6] | [7]

CC1=CC[C@@]23C[C@@H]1C(C)(C)[C@@H]2CC[C@H]3C
inactive: [7]

c1ccc2cc(Nc3ccc(Nc4ccc5ccccc5c4)cc3)ccc2c1
inactive: [2] | [3] | [4] | [6] | [7]
active: [4] 73.5 µM

FC(F)(F)COCC(F)(F)F
inactive: [2] | [3] | [4] | [6] | [7]

CCOC(=O)CCc1ccccc1
inactive: [1] | [2] | [3] | [7]

CCCCSCCCC
inactive: [1] | [2] | [4] | [6] | [7]

O=C1NC2NC(=O)NC2N1 (stereo not drawn)
inactive: [1] | [2] | [5] | [6] | [7]

O=C1OC[C@H](Cc2cccc(O)c2)[C@H]1Cc1cccc(O)c1
inactive: [1] | [6] | [7]

CCCCCCCCCCCCCCCC(=O)OC/C=C(C)/C=C/C=C(C)/C=C/C1=C(C)CCCC1(C)C
inactive: [1] | [3] | [4] | [7]

N#Cc1ccc(CC(=O)c2cccc(C(F)(F)F)c2)cc1
inactive: [6] | [7]

Nc1ccn([C@H]2CS[C@@H](CO)O2)c(=O)n1
inactive: [2] | [6]

CC(C)CCCCCCc1ccc(OCCOCCO)cc1
inactive: [3] | [4] | [6] | [7]

CC(C)C[C@H](NC(=O)OCC1c2ccccc2-c2ccccc21)C(=O)O
inactive: [2] | [6] | [7]

C[C@H]1C[C@@H](O)CC(C)(C)C1
inactive: [2] | [4] | [6]

COC(C)(C)CCO
inactive: [1] | [2] | [6] | [7]

C[N+](C)(C)CCCCCC[N+](C)(C)C
inactive: [2] | [5] | [6]

CCOc1ccc(N=Nc2ccc(C=Cc3ccc(N=Nc4ccc(OCC)cc4)cc3S(=O)(=O)O)c(S(=O)(=O)O)c2)cc1
inactive: [3] | [7]

NCC1CCCC(CN)C1 (stereo not drawn)
inactive: [1] | [2] | [6] | [7]

CC(C)CCCCCCCCCCCCCCC(=O)O
inactive: [2] | [3] | [6]

C1CCCCC1
inactive: [1] | [5] | [6] | [7]

C=C(C)C(=O)OCCOC1CC2CC1C1C=CCC21 (stereo not drawn)
inactive: [2] | [3] | [4] | [6] | [7]

CCOc1ccccc1O
inactive: [1] | [2] | [6] | [7]

c1ccc(CCc2ccccc2)cc1
inactive: [1] | [2] | [6] | [7]

CCCCCCCCN1CCCC1=O
inactive: [6] | [7]

CC(C)=CCCC(C)CCOC=O (stereo not drawn)
inactive: [1] | [2] | [6] | [7]
active: [3] 39.7 µM

COc1ccc(N)c([N+](=O)[O-])c1
inactive: [3] | [6] | [7]

CN1CCOCC1
inactive: [1] | [2] | [4] | [6] | [7]

COC(CC(C)CCCC(C)(C)O)OC (stereo not drawn)
inactive: [1] | [6]

CCC(=O)O[C@@H]1C[C@H]2CC[C@]1(C)C2(C)C
inactive: [4] | [6]

c1ccc(Oc2ccccc2)cc1
inactive: [2] | [3] | [4] | [6]

CN(C)CCOC(C)(c1ccccc1)c1ccccn1 (stereo not drawn)
inactive: [2] | [4] | [5] | [6] | [7]

CC(C)c1ccccc1O
inactive: [2] | [3] | [4] | [5] | [7]

CC/C=C\CCOC(=O)CC
inactive: [3] | [4] | [6]

COc1ccccc1N=Nc1c(S(=O)(=O)O)cc2cc(S(=O)(=O)O)cc(NC(C)=O)c2c1O
inactive: [2] | [3] | [4] | [5] | [6]

CCc1ncc(C)[nH]1
inactive: [1] | [4] | [5] | [6] | [7]
